Assay outcomes: PubChem BioAssay, several laboratories
MLL AF4-AF9 inh – inhibitors of human MLL-AF4/AF9 interaction | AlphaScreen, biotin-AF4 peptide binding to FLAG-AF9 | inhibition, % at 10 µM | 0.47% of 350,000 active | AID 651704;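 active = every replicate reaching a set inhibition limit, whatever the replicate mean, cut at about 25% in these data; inconclusive = mean inhibition reaches that limit but some replicates miss it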;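 note: 0% = plate neutral control median and 100% = total signal loss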
Target sequence (P42568 whole entry, looked up): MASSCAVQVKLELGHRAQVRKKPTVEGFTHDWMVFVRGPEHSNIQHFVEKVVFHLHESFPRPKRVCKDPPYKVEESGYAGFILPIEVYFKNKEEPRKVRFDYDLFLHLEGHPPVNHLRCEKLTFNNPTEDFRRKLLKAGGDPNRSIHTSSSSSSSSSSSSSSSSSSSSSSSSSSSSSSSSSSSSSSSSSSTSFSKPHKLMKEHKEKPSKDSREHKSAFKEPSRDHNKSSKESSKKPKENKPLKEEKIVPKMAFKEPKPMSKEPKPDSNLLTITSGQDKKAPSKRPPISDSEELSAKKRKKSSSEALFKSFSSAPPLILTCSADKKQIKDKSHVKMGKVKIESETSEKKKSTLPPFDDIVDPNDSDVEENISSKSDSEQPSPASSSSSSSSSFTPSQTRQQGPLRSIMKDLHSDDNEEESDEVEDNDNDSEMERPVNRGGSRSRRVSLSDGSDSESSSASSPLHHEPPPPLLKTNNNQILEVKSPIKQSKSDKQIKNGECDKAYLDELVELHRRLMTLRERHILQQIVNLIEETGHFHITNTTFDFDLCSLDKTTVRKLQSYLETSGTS
Wnt act – activates Wnt/beta-catenin signaling in a reporter cell assay. activator, plate reader. activation, % at 9.35 µM. 1.2% of 300,000 active; in the data active = activation above about 30%, passing the limit was not always enough; inconclusive = no clear call, values can overlap the other calls;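 note: 0% = neutral control wells and 100% = positive control wells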
SMARCA2 act – SMARCA2 function activation, primary screen; MG213 cells, MMTV-luciferase reporter, dexamethasone, overnight; activation, % at 9.1 µM; 1% of 370,000 active; in the data active = activation above about 7.8%;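 note: 0% = vehicle wells and 100% = reference activator wells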
esBAF inh – inhibitors of esBAF chromatin remodeling in mouse ES cells. AID 602393. 2% of 350,000 active. reporter increase, % at 12.5 µM. Bmi1-luciferase knock-in reporter, 24 h; 100% = twice the neutral-well signal; in the data active = activation above about 40%; inconclusive = no clear call, values can overlap the other calls;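 note: 0% = median of the plate's neutral control wells and 100% = double that signal; a rise in the Bmi1 reporter signal indicates esBAF inhibition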
MITF TRPM1 HTS – MITF TRPM1 promoter activation in melanoma cells. SK-MEL-5 TRPM1-promoter luciferase, 24 h; % of positive control, neutral wells = 0. 0.75% of 300,000 active. activation, % at 12.5 µM. AID 588334;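 active = mean activation of at least 80% with every replicate also reaching 80%; inconclusive = mean reaches 80% but some replicate falls short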;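 note: 0% = neutral control wells and 100% = parthenolide positive control wells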
FGF22 binding – binders of recombinant human FGF22 by thermal shift | SYPRO orange fluorescence; percent of sucrose octasulfate shift, DMSO zero | 1.5% of 340,000 active | AID 651658 | activity (Tm shift, normalised), % at 9.99 µM | Q9HCT0;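 active = mean Tm shift, scaled 0 neutral to 100 positive control, at about 1.3% or above, every replicate too, limit read from the data; inconclusive = no clear call, values can overlap the other calls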
An asterisk follows results filed as active. Rows were chosen to be rich in hits. Some 4.3% of all compounds tested hit in one or more screens of this group.

O=C(c1cccnc1)N1C[C@H]2[C@@H](c3ccccc31)[C@@H](CO)N2C(=O)Nc1ccc(F)cc1 was read as MLL AF4-AF9 inh -3, esBAF inh -10 and FGF22 binding 0.
Cc1ccccc1-c1ccc([C@H]2[C@@H](CO)N3CCCCN(C(=O)NC4CCCC4)C[C@@H]23)cc1 was read as MLL AF4-AF9 inh -2, esBAF inh -2 and FGF22 binding 0.
`CCNC(=O)CSc1nc(-c2ccc(F)cc2)cs1` gave MLL AF4-AF9 inh 0, Wnt act 17, SMARCA2 act -1, MITF TRPM1 HTS 35 and FGF22 binding 0.
For Cc1ccccc1-c1nnc(-c2ccccc2)o1 the results were SMARCA2 act 6, esBAF inh 43* and MITF TRPM1 HTS 41.
`CO[C@H]1CN(C)C(=O)c2cc(NS(=O)(=O)c3ccc(F)cc3)ccc2OC[C@@H](C)NC[C@H]1C` gave MLL AF4-AF9 inh -4, esBAF inh 0 and FGF22 binding 0.
`Cc1cc(C)cc(NC(=O)COC(=O)c2cccc(S(=O)(=O)N3CCCCC3)c2)c1` gave MLL AF4-AF9 inh 1, Wnt act 33*, SMARCA2 act -2, esBAF inh 3, MITF TRPM1 HTS -4 and FGF22 binding 0.
Screening C[C@@H]1CN([C@H](C)CO)C(=O)c2cc(/C=C/c3ccccc3)cnc2O[C@@H]1CN(C)C(=O)c1ccccc1 returned MLL AF4-AF9 inh 4, esBAF inh 2 and FGF22 binding 0.
`Cc1cnc(NC(=O)c2cccs2)s1` gave MLL AF4-AF9 inh -4, Wnt act 19, SMARCA2 act 3, esBAF inh 6, MITF TRPM1 HTS 30 and FGF22 binding 0.
Cc1noc(C(=O)Nc2ccc(C#N)cc2)c1Cl was read as MLL AF4-AF9 inh 0, Wnt act 0, SMARCA2 act -1, esBAF inh 12, MITF TRPM1 HTS -1 and FGF22 binding 0.
COc1ccc(-c2nnc(-c3ccc(N)cc3)o2)cc1 was read as Wnt act 53*, SMARCA2 act 1 and esBAF inh 24.
C[C@@H]1CCCCO[C@@H](CN(C)C(=O)Nc2ccccc2)[C@H](C)CN([C@@H](C)CO)C(=O)c2cc(NC(=O)NC3CCCCC3)ccc2O1 was read as MLL AF4-AF9 inh -3 and esBAF inh -1.
`Cc1ccc(C2/C(=C(/O)c3cnn(-c4ccccc4)c3C)C(=O)C(=O)N2CCN2CCOCC2)o1` (stereo unspecified) gave SMARCA2 act 4, esBAF inh 50* and MITF TRPM1 HTS 20.
OCC1CCN(Cc2cn(Cc3ccccc3)nc2-c2cc3ccccc3o2)CC1 was read as MLL AF4-AF9 inh 2, Wnt act -1, SMARCA2 act 3, esBAF inh -1, MITF TRPM1 HTS 6 and FGF22 binding 44*.
Screening COc1ccc(S(=O)(=O)Nc2ccc3c(c2)C(=O)N([C@H](C)CO)C[C@H](C)[C@H](CN(C)S(=O)(=O)c2cn(C)cn2)OCCCC[C@H](C)O3)cc1 returned MLL AF4-AF9 inh 0, esBAF inh 5 and FGF22 binding 0.
Cn1c(N)c(S(=O)(=O)N2CCCC2)c(=O)n(C)c1=O was read as MLL AF4-AF9 inh -2, Wnt act 30*, SMARCA2 act -1, esBAF inh 8, MITF TRPM1 HTS 1 and FGF22 binding 0.
`Cc1noc(C)c1NC(=O)N[C@@H]1C=C[C@@H](CC(=O)N2CCCCC2)O[C@H]1CO` gave MLL AF4-AF9 inh -2, esBAF inh 4 and FGF22 binding 0.
COc1ccc(NC(=O)N(C)C[C@@H]2Oc3ccc(NC(=O)C4CCCCC4)cc3CC(=O)N([C@@H](C)CO)C[C@H]2C)cc1 was read as MLL AF4-AF9 inh 1, esBAF inh -5 and FGF22 binding 0.
`NS(=O)(=O)c1ccc(NC(=S)NCCc2ccccc2)cc1` gave MLL AF4-AF9 inh 0, Wnt act -1, SMARCA2 act 3, MITF TRPM1 HTS -44 and FGF22 binding 2.2*.
`Cn1nnc(NC(=O)c2ccc(C(C)(C)C)cc2)n1` gave SMARCA2 act 6 and esBAF inh 46*.
Screening O=C1CNC(=S)N1c1nc(-c2ccccc2)cs1 returned MLL AF4-AF9 inh -5, Wnt act 50*, SMARCA2 act 1, MITF TRPM1 HTS 88* and FGF22 binding 0.
For CS(=O)(=O)c1ccc(Cl)c(NC(=O)CCc2ccccc2)c1 the results were MLL AF4-AF9 inh -1, Wnt act 0, SMARCA2 act 1, MITF TRPM1 HTS 11 and FGF22 binding 43*.
For Cc1cccc(S(=O)(=O)N2CCCCN3[C@H](CO)[C@@H](c4ccc(C#C[C@H](C)O)cc4)[C@@H]3C2)c1 the results were MLL AF4-AF9 inh -1, esBAF inh 26 and FGF22 binding 0.
O=C(c1ccccc1)C(Nc1ccccn1)c1ccccc1 (stereo unspecified) was read as MLL AF4-AF9 inh -11, Wnt act 0, SMARCA2 act -2, MITF TRPM1 HTS 7 and FGF22 binding 44*.
`C[C@H]1CN([C@@H](C)CO)C(=O)c2cccc(NC(=O)C3CC3)c2O[C@H]1CN(C)CC1CC1` gave MLL AF4-AF9 inh -2, esBAF inh -2 and FGF22 binding 0.
Screening O=C(Nc1ccc2ccccc2c1)c1ccccc1Cl returned MLL AF4-AF9 inh -3, Wnt act 44*, SMARCA2 act 3, esBAF inh -5 and FGF22 binding 0.
Screening CC(C)N(C[C@@H]1N[C@H](CO)[C@@H]1c1ccc(C2=CCCC2)cc1)C(=O)C1CC1 returned MLL AF4-AF9 inh -8.
`C[C@@H]1CCCCO[C@H](CN(C)C(=O)c2ccncc2)[C@H](C)CN([C@H](C)CO)C(=O)c2cc(NC(=O)c3ccncc3)ccc2O1` gave MLL AF4-AF9 inh -3, esBAF inh -1 and FGF22 binding 0.
Cc1ccc(NC(=O)N2CCC(c3ccccc3)C2)cc1C (stereo unspecified) was read as MLL AF4-AF9 inh -1, Wnt act 56*, SMARCA2 act 6, esBAF inh 4, MITF TRPM1 HTS 128* and FGF22 binding 0.
For COc1cccc(CNC(=O)C(Cc2ccccc2)n2cccc2)c1 (stereo unspecified) the results were MLL AF4-AF9 inh 2, Wnt act 44*, SMARCA2 act 3, MITF TRPM1 HTS 13 and FGF22 binding 0.
COC(=O)c1cc(-c2ccc(Cl)cc2)n[nH]1 was read as MLL AF4-AF9 inh -4, SMARCA2 act 0, esBAF inh 37, MITF TRPM1 HTS 23 and FGF22 binding 0.
COc1ccc(NC(=O)N2C[C@H](O)COC[C@H]3O[C@H](CC(=O)N4CCN(C)CC4)CC[C@@H]32)cc1 was read as MLL AF4-AF9 inh -3, esBAF inh 0 and FGF22 binding 0.
O=C(C[C@H]1C=C[C@@H](NC(=O)Nc2ccc(C(F)(F)F)cc2)[C@@H](CO)O1)NCc1cc(F)cc(F)c1 was read as MLL AF4-AF9 inh 1, esBAF inh 5 and FGF22 binding 0.
For Cc1cccc(N=[N+]([O-])c2cccc(C)n2)n1 the results were MLL AF4-AF9 inh 0, Wnt act 13, SMARCA2 act 8, esBAF inh 57*, MITF TRPM1 HTS 70 and FGF22 binding 0.
